Assay [1] in a line: Quantitative High-Throughput drug screen in 47 multiple myeloma cell lines against the NCATS MIPE library collection: OPM1_PLB cell viability assay (AID 1918989). Further: nearly all actives have a fitted effect of over 40% in size. Conditions: CellTiter-Glo, 48 h; series mostly up to 45.8 µM. An outline of the steps:
(§1)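 Readout: median RLU from CellTiter-Glo after 5 min at room temperature. Preceding step was 48 h drug treatment of 500 cells/well at 37 °C, 5% CO2, with DMSO-only and media-only control wells.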

Assay [2] can be described thus: Quantitative High-Throughput drug screen in 47 multiple myeloma cell lines against the NCATS MIPE library collection: SKMM1_PLB cell viability assay (AID 1919863). Further: nearly all actives have a fitted effect of over 35% in size. Conditions: SKMM1 myeloma viability, CellTiter-Glo ATP, 48 h; viability: hits give low values. The method, boiled down:
as §1

A short description of assay [3]: Quantitative High-Throughput drug screen in 47 multiple myeloma cell lines against the NCATS MIPE library collection: U266_ATCC cell viability assay (AID 1919864). Further: nearly all actives have a fitted effect of over 35% in size. The note with it: U266 myeloma viability, CellTiter-Glo ATP luminescence, 48 h; series mostly up to 45.8 µM. The method, boiled down: as §1
The nature of assay [4]: Quantitative High-Throughput drug screen in 47 multiple myeloma cell lines against the NCATS MIPE library collection: XG6_PLB cell viability assay (AID 1919865). Further: nearly all actives have a fitted effect of over 40% in size. Conditions: XG6 myeloma viability, CellTiter-Glo ATP luminescence, 48 h; series mostly up to 45.8 µM. An outline of the steps:
as §1

Assay [5] is described as follows: Quantitative High-Throughput drug screen in 47 multiple myeloma cell lines against the NCATS MIPE library collection: XG1_PLB cell viability assay (AID 1919866). Further: nearly all actives have a fitted effect of over 35% in size. The note with it: CellTiter-Glo ATP, 48 h; series mostly up to 45.8 µM. The method, boiled down:
as §1

Assay [6] can be described thus: Quantitative High-Throughput drug screen in 47 multiple myeloma cell lines against the NCATS MIPE library collection: UTMC2_PLB cell viability assay (AID 1919868). Further: nearly all actives have a fitted effect of over 55% in size. Conditions: CellTiter-Glo ATP luminescence, 48 h; viability (% of DMSO control): at 45.8 µM (top of the series). An outline of the steps:
as §1

The nature of assay [7]: Quantitative High-Throughput drug screen in 47 multiple myeloma cell lines against the NCATS MIPE library collection: PE2_PLB cell viability assay (AID 1919869). Further: nearly all actives have a fitted effect of over 35% in size. The note with it: PE2_PLB myeloma cells viability, ATP luminescence, 48 h; series mostly up to 45.8 µM. The method, boiled down: as §1
The nature of assay [8]: Quantitative High-Throughput drug screen in 47 multiple myeloma cell lines against the NCATS MIPE library collection: RPMI8226_ATCC cell viability assay (AID 1919871). Further: nearly all actives have a fitted effect of over 30% in size. The note with it: RPMI8226 myeloma viability, CellTiter-Glo ATP luminescence, 48 h; series mostly up to 45.8 µM. The method, boiled down:
as §1

A short description of assay [9]: Quantitative High-Throughput drug screen in 47 multiple myeloma cell lines against the NCATS MIPE library collection: KMS11_JCRBsus cell viability assay (AID 1919873). Further: nearly all actives have a fitted effect of over 50% in size. The note with it: KMS11 myeloma viability, CellTiter-Glo ATP luminescence, 48 h; series mostly up to 45.8 µM. An outline of the steps:
as §1

Assay [10] is described as follows: Quantitative High-Throughput drug screen in 47 multiple myeloma cell lines against the NCATS MIPE library collection: KMS28BM_JCRB cell viability assay (AID 1919874). Further: nearly all actives have a fitted effect of over 35% in size. Conditions: CellTiter-Glo ATP, 48 h; series mostly up to 45.8 µM. An outline of the steps: as §1
The nature of assay [11]: Quantitative High-Throughput drug screen in 47 multiple myeloma cell lines against the NCATS MIPE library collection: VP6_DJ cell viability assay (AID 1919867). Further: nearly all actives have a fitted effect of over 40% in size. The note with it: ATP luminescence, 48 h; series mostly up to 45.8 µM. The method, boiled down:
as §1

The nature of assay [12]: Quantitative High-Throughput drug screen in 47 multiple myeloma cell lines against the NCATS MIPE library collection: PCM6_Riken cell viability assay (AID 1919870). Further: nearly all actives have a fitted effect of over 30% in size. The note with it: CellTiter-Glo ATP, 48 h; series mostly up to 45.8 µM. The method, boiled down:
as §1

Assay [13] is described as follows: Quantitative High-Throughput drug screen in 47 multiple myeloma cell lines against the NCATS MIPE library collection: OPM2_DSMZ cell viability assay (AID 1919872). Further: nearly all actives have a fitted effect of over 30% in size. Conditions: OPM2 myeloma viability, CellTiter-Glo ATP luminescence, 48 h; series mostly up to 45.8 µM. The method, boiled down: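 Myeloma cell lines, 500 cells per well, exposed to MIPE 4.0 library compounds for 48 h at 37C, 5% CO2. Viability from ATP by CellTiter-Glo luminescence; normalised to DMSO (100%) and media-only (0%) wells.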

Several values for one entry are separate records, joined by “and”; a condition that tells them apart may be missing. Equal entries are not always repeated. Inconclusive results are not listed. A number with no mark means an inactive call. Activity calls are given as the source filed them. The call rests on the fitted dose curve; in most records, active means well fitted cell-killing curve with a large enough effect; inconclusive means small, poorly fitted or top-dose-only effect, or effect the other way; inactive means no such curve, though single readings can be large or run the other way.

The results in this text go back to PubChem BioAssay (NCATS).
Potency means the concentration at half of the fitted maximal effect.

As for `CC(C)C[C@H](NC(=O)[C@@H](O)[C@H](N)Cc1ccccc1)C(=O)O`, the Potency was 16.6 µM (active) in assay [1]; 26.4 µM (active) in assay [2]; 23.5 µM (active) in assay [3]; 20.9 µM (active) in assay [4]; 20.9 µM (active) in [5]; 23.5 µM (active) in assay [6]. Besides, the Potency in [7] is 26.4 µM (active); in [8], 20.9 µM (active); in assay [9], 9.35 µM (active); in assay [10], 16.6 µM (active).

Consider `CCCS(=O)(=O)Nc1ccc(F)c(C(=O)c2c[nH]c3ncc(Cl)cc23)c1F`, for which the Potency in [1] is 18.7 µM (active); in assay [3] it was 11.8 µM (active); in assay [4], 10.5 µM (active); in assay [5] it was 18.7 µM (active); in assay [11], 14.8 µM (active); in assay [12], 11.8 µM (active). Further, the viability in [2] is 122%. The Potency result in [13] is “inactive”.

Turning to `Cc1cc([C@@H](C)Nc2ccccc2C(=O)O)c2nc(N3CCOCC3)cc(=O)n2c1`, the Potency is 17.1 µM (active) in assay [1]; 27 µM (active) in assay [2]; 5.4 µM (active) in assay [3]; 1.91 µM (active) in [4]; 4.29 µM (active) in [5]; 9.59 µM (active) in [11]. In addition, the Potency is 3.82 µM (active) in assay [6], 9.59 µM (active) in [7] and 42.9 µM (active) in assay [13].

Take `COc1ccc([C@@H]2CC(=O)c3c(O)cc(O[C@@H]4O[C@H](CO[C@@H]5O[C@@H](C)[C@H](O)[C@@H](O)[C@@H]5O)[C@@H](O)[C@H](O)[C@@H]4O)cc3O2)cc1O`: the Potency entry in [1], in assay [3], in [11], in [7], in [12] and in [8] was “inactive” in each case. Further, the Potency entry in assay [13], in assay [9] and in [10] was “inactive” throughout. The viability in assay [2] is 111% and 110%. Further, the results for the Potency in [4] and in [5] were 5.9 µM (active) and 4.18 µM (active), respectively.

`Nc1nc2[nH]cc(CCc3ccc(C(=O)N[C@@H](CCC(=O)O)C(=O)O)cc3)c2c(=O)[nH]1`: the Potency is 2.96 µM (active) in assay [1], 5.26 µM (active) in assay [2], 0.264 µM (active) in assay [8] and 0.59 µM (active) in [9]. Further, the Potency result in assay [5], in [7], in assay [12], in assay [13] and in [10] was “inactive” each time.

Regarding `CCC(C)(C)C(=O)O[C@H]1C[C@@H](C)C=C2C=C[C@H](C)[C@H](CC[C@@H]3C[C@@H](O)CC(=O)O3)[C@H]21`, the Potency in assay [1] was 8.33 µM (active); in [2], 18.7 µM (active); in assay [4], 18.7 µM (active); in assay [5] it was 9.35 µM (active); in [11] it was 16.6 µM (active); in assay [6], 14.8 µM (active). Moreover, the Potency in [9] was 13.2 µM (active).

Regarding `CCCCNc1cc(C(=O)O)cc(S(N)(=O)=O)c1Oc1ccccc1`, the Potency entry in assay [1], in assay [5], in assay [11], in assay [7] and in assay [8] was “inactive” in each case. The viability in assay [2] was 158%.

`Clc1cccc(Cl)c1NC1=NCCN1`: the Potency entry in [1], in assay [3], in assay [4], in [5], in [7] and in assay [12] was “inactive” throughout. The Potency result in [13] and in [10] was “inactive” throughout. Besides, the Potency in assay [11] is 5.26 µM (active).

`CS(=O)(=O)c1ccc(C(=O)Nc2ccc(Cl)c(-c3ccccn3)c2)c(Cl)c1`: the Potency in assay [1] is 18.7 µM (active); in assay [5] it was 1.66 µM (active). The viability in [2] was 129%. The Potency result in assay [8] and in [10] was “inactive” throughout.

As for `CC1(C)SCCN(S(=O)(=O)c2ccc(OCC#CCO)cc2)[C@@H]1C(=O)NO`, the Potency entry in assay [1], in assay [5], in assay [7], in [8], in [13] and in assay [10] was “inactive” each time. For the same compound, the Potency in assay [2] was 0.118 µM (active).

With `N#Cc1ccc(C(c2ccc(C#N)cc2)n2cncn2)cc1`, the Potency is 16.6 µM (active) in assay [1]; 6.62 µM (active) in [2]; 16.6 µM (active) in assay [3]; 16.6 µM (active) in assay [11]; 5.9 µM (active) in [8]; 9.35 µM (active) in assay [13]. Further, in assay [10], the Potency is 5.9 µM (active). For the same compound, the Potency result in assay [7] was “inactive”.

For `Oc1ccc(C2CNCCc3c2cc(O)c(O)c3Cl)cc1` (centres undefined), the Potency entry in [1], in assay [3], in assay [5], in [7], in assay [8] and in assay [10] was “inactive” throughout. In addition, the viability in [2] was 103%.

As for `COc1ccc(CCN2CCN(CCCc3ccccc3)CC2)cc1OC`, the Potency result in assay [1], in assay [5], in assay [7] and in assay [8] was “inactive” throughout. For the same compound, the viability in assay [2] is 104%. For the same compound, the results for the Potency in assay [4] and in [10] were 4.69 µM (active) and 2.09 µM (active), respectively.

As to `Cc1ccc(N(CC2=NCCN2)c2cccc(O)c2)cc1`, the Potency in assay [1] is 23.5 µM (active); in assay [2] it was 29.6 µM (active); in assay [9], 18.7 µM (active). Moreover, the Potency entry in [11] was “inactive”.

`O=NN(CCCl)C(=O)NCCCl`: the Potency result in assay [1], in assay [4], in assay [5], in assay [11], in assay [7] and in assay [12] was “inactive” throughout. In [8], the Potency result is “inactive”. The viability in assay [2] is 118%.

As for `Cc1[nH]c(=O)c(C#N)cc1-c1ccncc1`, the Potency in assay [1] is 16.6 µM (active); in [4], 5.9 µM (active); in [7], 11.8 µM (active); in [10], 11.8 µM (active). The viability in assay [2] is 106%. Further, the Potency result in assay [8], in assay [13] and in assay [9] was “inactive” in each case.

In the case of `CN[C@@H](C)C(=O)N[C@H]1CCCC[C@H]2CC[C@@H](C(=O)N[C@@H](c3ccccc3)c3cn(CCCCc4ccc(CCCCn5cc([C@@H](NC(=O)[C@@H]6CC[C@@H]7CCCC[C@H](NC(=O)[C@H](C)NC)C(=O)N76)c6ccccc6)nn5)cc4)nn3)N2C1=O`, the Potency in assay [1] was 16.6 µM (active); in assay [2] it was 0.0037 µM (active); in assay [5], 23.5 µM (active); in assay [11], 18.7 µM (active); in [7], 18.7 µM (active). The Potency result in assay [13] was “inactive”.

Consider `CCOc1cc(N2CCC(O)CC2)ccc1Nc1ncc2c(n1)N(C)c1ccccc1C(=O)N2C`, for which the Potency in [1] is 2.96 µM (active); in [2] it was 11.8 µM (active); in assay [5], 5.9 µM (active); in assay [11], 2.09 µM (active); in assay [7], 3.72 µM (active); in assay [8], 20.9 µM (active). In addition, the Potency in assay [13] was 13.2 µM (active); in assay [9] it was 3.32 µM (active); in assay [10], 4.69 µM (active).
